Sampled rows, rich in hits. Any-hit rate of the full collection: about 1.5%.
TrxR1 substrate: qHTS Assay for Substrates of Mammalian Selenoprotein Thioredoxin Reductase 1 (TrxR1): qHTS; Thioredoxin reductase 1, cytoplasmic (Rattus norvegicus), O89049; purified TrxR1 substrate turnover, NADPH consumption readout; Potency, µM (series often up to 114 µM); hit rate 0.01% among 390,000; further: nearly all actives have a fitted effect of over 50% in size
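Rat TrxR1, dispensed at 90 nM, was prereduced with 400 uM NADPH (final) for 5 min at ~22 deg C, then incubated with compound 15 min before 400 uM selenite. A first-read NADPH fluorescence drop versus no-compound background flagged substrates.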
TrxR1 inh: qHTS Assay for Inhibitors of Mammalian Selenoprotein Thioredoxin Reductase 1 (TrxR1): qHTS; recombinant rTrxR1, NADPH fluorescence consumption, selenite substrate; Thioredoxin reductase 1, cytoplasmic (Rattus norvegicus), O89049; hit rate 1% among 390,000; Potency, µM (doses to about 114 µM), actives largely listed as inhibitors; AID 588453, 2011; further: nearly all actives have a fitted effect of over 65% in size
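Rat TrxR1 (90 nM in the dispensed reagent) was pre-reduced with 400 uM NADPH for 5 min at room temperature, then incubated with compound for 15 min. After 400 uM selenite was added, NADPH fluorescence (Ex 340/Em 450 nm) was followed for 8 min.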
CtBP-E1A inh: qHTS Assay for Inhibitors of the CtBP/E1A Interaction | CtBP / adenovirus E1A interaction (AlphaScreen) | AlphaScreen GST-E1A/His-CtBP binding, 1536-well; stronger effect = lower value | activity change, % (concentration not given with the values) | hit rate 0.49% among 340,000 | AID 651724, 2012; in the data active means activity change below about -65%; inconclusive means mostly about -30% to -63%
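Homogeneous bead-based format: GST-tagged E1A captured on glutathione donor beads, His-tagged CtBP on nickel acceptor beads; compounds precede bead addition by 2 h at 37 °C.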
Eya2 phos inh: qHTS Assay for Inhibitors of the Phosphatase Activity of Eya2; AID 488837, 2010; Protein phosphatase EYA2 (Homo sapiens), O00167; Potency, µM (doses to about 76.9 µM), usual class: inhibitors; hit rate 0.006% among 330,000; recombinant Eya2, OMFP fluorescence dephosphorylation (OMFP is methylfluorescein phosphate)
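Eya2 (0.2 uM) preincubated 10 min at ambient with compound, then OMFP substrate added at 50 uM; 10 min reaction in 50 mM HEPES pH 7.5, 50 mM NaCl, 5 uM MgCl2, 0.05% BSA, 1 mM DTT. Fluorescence read at Ex 485/Em 525 nm.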
Six1-Eya2 blk: qHTS Assay for Inhibitors of the Six1/Eya2 Interaction; hit rate 0.56% among 360,000; Homeobox protein SIX1 (Homo sapiens) + Protein phosphatase EYA2 (Homo sapiens), …; AlphaScreen GST-Six1/His-Eya2 binding, biochemical; stronger effect = lower value; activity change, % (concentration not given with the values); in the data active means activity change below about -65%; inconclusive means mostly about -30% to -63%
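AlphaScreen with GST-Six1 and His-Eya2 (5X mix: 250 nM and 500 nM), glutathione donor and nickel acceptor beads; buffer 50 mM Tris pH 8.0, 300 mM NaCl, 1 mM TCEP; 1 h at 37 C in the dark.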
GALK inhibitor: qHTS Assay for Inhibitors of Human Galactokinase (GALK). P51570. Purified GALK, Kinase-Glo residual ATP luminescence. Potency, µM (top dose mostly 57.5 µM), actives largely listed as inhibitors. hit rate 0.007% among 270,000
Target sequence (P51570 whole entry, looked up): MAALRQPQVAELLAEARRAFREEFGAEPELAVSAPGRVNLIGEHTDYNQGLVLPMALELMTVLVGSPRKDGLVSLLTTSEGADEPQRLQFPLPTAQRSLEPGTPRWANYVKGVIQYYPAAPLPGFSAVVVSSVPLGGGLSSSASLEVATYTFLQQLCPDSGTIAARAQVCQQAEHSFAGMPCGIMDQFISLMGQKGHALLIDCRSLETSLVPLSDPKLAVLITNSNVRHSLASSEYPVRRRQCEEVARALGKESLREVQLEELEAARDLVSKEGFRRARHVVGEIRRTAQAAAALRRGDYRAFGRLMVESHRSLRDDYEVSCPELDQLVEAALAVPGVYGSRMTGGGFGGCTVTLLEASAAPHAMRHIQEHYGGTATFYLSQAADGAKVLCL
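Luminescence from leftover ATP (Ultra-Glo luciferase/luciferin) served as read-out after a 1 h room-temperature reaction of 5 nM GALK with 35 uM ATP and 100 uM galactose.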
Hits are given with their value; i = inactive; ? = inconclusive; nt = no result shown; ! = not active in a repeat; [ ] = another dose, or the depositor's remark. Unless noted, the call rests on the fitted dose curve; in most records, active means well fitted curve in the direction sought with a large enough effect; inconclusive means small, poorly fitted or top-dose-only effect, or another doubt; inactive means no such curve, though single readings can be large; an effect the other way counts as inactive or inconclusive.

SMILES	TrxR1 substrate	TrxR1 inh	CtBP-E1A inh	Eya2 phos inh	Six1-Eya2 blk	GALK inhibitor
c1ccc(-c2nn[nH]n2)cc1	i	i	i	i	i	i
Cc1csc(N=Nc2ccc(N(C)C)cc2)[n+]1[O-]	nt	nt	?	nt	-77.4	nt
O=C(Nc1nc(-c2ccccn2)cs1)c1ccco1	i	i	-93	i	-79	i
O=c1c2ccccc2nc2c3ccccc3c(NCCO)nn12	i	i	-70.6	i	-69.1	i
CCn1nc(C)cc1C(=O)Sc1ccc(Cl)cc1Cl	i	?	i	i	i	i
NC(=N\N=Cc1ccccc1)/C(N)=N/N=Cc1ccccc1	i	i	i	nt	i	nt
COc1ccc2nc(Nc3sc4c(c3C(N)=O)CCCC4)sc2c1	i	14µM	i	i	i	i
Cc1oc2c(O)c(O)ccc2c(=O)c1-c1cnn(-c2ccccc2)c1	i	i	?	i	?	i
C[C@H](NC(=O)c1ccco1)C(=O)Nc1nc(-c2ccccn2)cs1	i[11.4 µM]	i[11.4 µM]	-89	nt	-89	nt
Nc1[nH]c(N=NC(=O)c2ccccc2)c2ccccc12	i	i	i	i	i	i
CC(=O)NC(c1cccc([N+](=O)[O-])c1)c1ccc2cccnc2c1O (stereo not given)	i	i	-92	i	-69	i
c1coc(-c2nc3c([nH]2)CCc2nonc2-3)c1	i	22µM	i	i	i	i
CN(C(=O)CSc1nc(-c2ccccc2)no1)c1ccc(F)cc1	i	i	nt	nt	nt	nt
Cc1c(CC(=O)N2CCCCC2)c(=O)oc2cc(O)ccc12	i	56.2µM	nt	nt	nt	nt
COc1cc(NS(=O)(=O)c2ccc(NC(=S)NC(=O)/C=C/c3ccco3)cc2)ncn1	i	56µM	i	i	?	i
CCC(C(=O)Nc1ccc(C(=O)Nc2ccccc2C(=O)O)cc1)c1ccccc1 (stereo not given)	i	i	-81	i	?	i
COc1cccc(-c2n[nH]c(=S)n2Cc2ccco2)c1	i	40µM	i	i	i	i
CCOc1ccc(NC(=O)CSc2ccc(-c3ccco3)nn2)cc1	i	?	i	i	i	i
O=C(NCCO)c1ccc(Cl)c(Cl)c1	i	i	i	i	i	i
O=C(N/N=C/c1ccc(-c2ccc(Cl)c(C(=O)O)c2)o1)c1cc2c(ccc3ccccc32)o1	i	i	-85	i	?	nt
C/C(=N\Nc1c(Cl)c(Cl)nc(C(=O)O)c1Cl)c1ccc(O)cc1	i	i	?	i	-67	i
Cc1cc(NC(c2cccnc2)c2ccc3cccnc3c2O)no1 (stereo not given)	i[2.29 µM]	?	-93.4	i	-87.8	i
Cc1nnc(SCC2=C(C(=O)O)N3C(=O)C(NC(=O)COc4ccccc4)C3SC2)s1 (stereo not given)	i	7.94µM	i	i	i	nt
CCOC(=O)C1=C(C)N=c2s/c(=C/c3cccc([N+](=O)[O-])c3O)c(=O)n2C1c1ccccc1 (stereo not given)	i	i	-80	i	-71	nt
CCN(C(=O)C(C)N1C(=O)/C(=C/c2ccco2)SC1=S)C1CCS(=O)(=O)C1 (stereo not given)	i	i	i	i	i	i
SMILES	TrxR1 substrate	TrxR1 inh	CtBP-E1A inh	Eya2 phos inh	Six1-Eya2 blk	GALK inhibitor
Cc1ccc(/C=C/C(=O)OCC(=O)NC(C)c2ccccc2)o1 (stereo not given)	i	50µM	i	i	i	nt
Cc1ccc(NC(=S)N2CCCC(c3nc4ccccc4[nH]3)C2)cc1 (stereo not given)	i	i	nt	i	i	i
N#CCCN(C(=O)CCl)c1cccc(Cl)c1	i	8.9µM	i	i	i	i
COc1cc2[nH]c(=S)nc(NCc3ccccn3)c2cc1OC	i	i	?	i	-70	i
CC(=O)OCCN(C)c1cc(SC(C)C)c2nonc2c1[N+](=O)[O-]	i	3.16µM	i	i	i	i
COc1ccc(C(Nc2ccccn2)c2oc(CO)cc(=O)c2O)cc1 (stereo not given)	i	8.9µM	i	i	i	i
O=[N+]([O-])c1cc(Cl)ccc1Nc1nc(Nc2ccc(Cl)cc2[N+](=O)[O-])nc(N2CCOCC2)n1	i	i	nt	nt	nt	nt
CCOC(=O)c1cc(-c2ccc(C)cc2)n(CC(=O)Nc2ccc(OC)cc2OC)c1C	i	i	nt	nt	nt	nt
O=C(O)CCc1ccc(-c2cccs2)o1	i	?	i	i	i	i
O=C(NC(=S)NNC(=O)c1ccccc1O)c1ccccc1	i	i	-93.7	i	-74.9	nt
O=S(=O)(NCc1nc2cccnc2n1Cc1ccc(F)cc1)c1ccc2c(c1)CCCC2	i	i	nt	nt	nt	nt
CCOc1ccc(CCNC(=O)c2cc3c(=O)oc4ccc(C)cc4c3s2)cc1OCC	i	i	nt	nt	nt	nt
Cc1cc2c(cc1C)N(C(=O)CCl)CC(=O)N2	nt	nt	i	nt	i	nt
COc1cc(NC(=O)C2CCN(S(=O)(=O)c3c(C)noc3/C=C/c3cccs3)CC2)cc(OC)c1	i	i	nt	nt	nt	nt
O=C(NNC(=S)NC(=O)c1ccccc1[N+](=O)[O-])c1ccccc1[N+](=O)[O-]	i	i	i	i	i	i
Cc1cc(C)c2c(c1)c(C)cc1nnc(SCc3ccccc3C#N)n12	i	i	nt	nt	nt	nt
CCOc1ccc(-c2nnc(SCC(=O)Nc3cccc(Cl)c3C)o2)cc1	i	i	nt	nt	nt	nt
O=C(NCc1ccco1)/C(=C/c1ccco1)NC(=O)c1ccc(Br)o1	i	50µM	i	i	i	i
CCOC(=O)N1C(=O)[C@@](CC)(c2ccccc2)N1C(=O)OCC	i	2.2µM	i	i	i	nt
O=C(CCl)N(C/C=C/c1ccccc1)c1ccc2c(c1)OCCO2	i	7.9µM	i	i	i	i
Cc1ccc(C)c(NC(=O)Cn2c(=O)n(CC(=O)NCCc3ccccc3)c(=O)c3ccccc32)c1	i	i	nt	nt	nt	nt
O=C(N/N=C/C(Br)=C/c1ccccc1)c1ccccc1[N+](=O)[O-]	i	i	-92	i	i	i
O=c1cc(CO)oc(C(Nc2ccccn2)c2ccc(F)cc2)c1O (stereo not given)	i	8.9µM	i	i	i	i
Cc1cc2c(cc1C)N(C(=O)CCl)CCN2C(=O)CCl	i	1.12µM	i	nt	i	nt
NC(=O)CN1C(=O)/C(=c2\sc3nc(=O)c(Cc4ccccc4)nn3c2=O)c2ccccc21	i	17.8µM	i	i	i	i
COCCNc1nc(=S)[nH]c2cc(OC)c(OC)cc12	i	i	-87.0	i	-79.6	i
